Records with an inconclusive call do not appear. Calls of active or inactive are those of the source. The call rests on the fitted dose curve. Positions of bridges follow the written chain, without caps; N, C: chain ends. Non-standard residues stand in square brackets, D forms with d. Residues, ends and D or L forms follow the SMILES beside them. Groups on a side chain read outwards from the residue. ξ: configuration not given here. *: point of attachment. Phg(4-OMe) = COc1ccc([C@H](N)C(=O)O)cc1; d(aIle) = CC[C@H](C)[C@@H](N)C(=O)O; d(aThr) = C[C@@H](O)[C@@H](N)C(=O)O; NMeF = CN[C@@H](Cc1ccccc1)C(=O)O; Isobutyryl = CC(C)C(=O)*; ξL = CC(C)CC(N)C(=O)O

This test is described as follows: qHTS for inhibitors of Rabies Virus screened against the NCATS CANVASS Library (AID 1347402). As to conditions: Rabies virus infection cell assay; series mostly up to 45.9 µM.
Take `CC1(C)[C@H](Br)CC[C@]23C[C@]4(C)C(=O)CC12C[C@H]34`: the outcome was inactive.
As for `C=C1C[C@@]23C=CC(=O)[C@@](C)(CCCC(C)C(=O)O)[C@@H]2C[C@@H]1CC3` (stereo partly drawn), the compound was classed as inactive.
The entry for `C=CC(C)(C)C(=O)[C@@H](C)[C@@H]1CC[C@](C)(C=C)O1` is “inactive”; for `C/C1=C/[C@@H](C)[C@H](O)[C@@H](O)/C=C/CC/C=C/C(=O)O[C@@H]1[C@H](C)C(=O)CCCC1CC(=O)NC(=O)C1` it is “inactive”.
The entry for `CC[C@@H]1C[C@@]2(CC)OC(=O)[C@@]3(CC)[C@H](CC)[C@@H]1[C@@H]23` is “inactive”; for `OCc1ccc2ocnc2c1` it is “inactive”; for `COc1cc2c(cc1OC)[C@@H](c1ccc3c(c1)OCO3)C(C)[C@@H](C)C2=O` (stereo partly drawn) it is “inactive”.
Regarding `COc1cc2c(cc1OC)[C@@H](c1ccc3c(c1)OCO3)C(C)C(C)C2=O` (stereo partly drawn), the compound was called inactive.
As for `Cc1occ2c1C(=O)c1c(cc(O)c(O)c1O)C2=O`, the entry is “inactive”.
The entry for `CC1(C)CCC[C@]2(C)[C@@H]1CC[C@@]13C[C@@H](CC[C@H]12)C(C)(O)C3` (stereo partly drawn) is “inactive”; for `CC(=O)O[C@H]1C[C@@]2(C)[C@@H](CC[C@H]3[C@@]4(C)C=CC(=O)[C@@H](C)[C@@H]4[C@H](OC(C)=O)C(=O)[C@@]32C)/C1=C(\CCC=C(C)C)C(=O)O` it is “inactive”; for `CC(CCC[C@]1(C)C(=O)C=C[C@@]23C[C@]4(C)O[C@@H](C[C@@H]4[C@H]2O)C31)C(=O)O` (stereo partly drawn) it is “inactive”.
Turning to `O=c1cc(-c2ccc(O)cc2)oc2c([C@@H]3OC(CO)[C@H](O)[C@@H](O)[C@H]3O)c(O)cc(O)c12` (stereo partly drawn), the compound was classed as inactive.
As for `C/C(=C\[C@@H](C)CC/C=C/CC/C=C/C(=O)O)[C@@H](O)[C@H](C)C(=O)CCCC1CC(=O)NC(=O)C1`, the entry is “inactive”; as for `CC(C)=CCCC(C)(O)[C@H]1CC=C(C)C(O)C1` (stereo partly drawn), “inactive”.
`COc1ccc([C@@H]2c3cc4c(cc3C[C@H](C)C2C)OCO4)cc1OC` (stereo partly drawn): the compound was classed as inactive.
Turning to `CC[C@@H](C)[C@H]1NC(=O)C(CC(C)C)NC(=O)[C@@H](CC(C)C)NC(=O)[C@H](Cc2c[nH]c3ccccc23)NC(=O)CNC(=O)[C@@H](CC(N)=O)NC1=O` (stereo partly drawn) (cyclo(GW[dL][ξL][dI][dN])), the compound was classed as inactive.
With `O=Cc1ccc2n1C[C@@]1(C[C@H](O)[C@H](O)CO1)OC2`, the result was inactive.
For `CN1CC[C@@]2([C@@]34CCN(C)[C@@H]3Nc3ccccc34)c3ccccc3N[C@@H]12`, the compound was classed as inactive.
As for `C/C=C/[C@H]1[C@H]2C(=O)c3c(O)c(C)c(O)c(C)c3[C@]1(C(=O)O)C(=O)C=C2C`, the entry is “inactive”.
The entry for `CN1CC[C@]23c4ccccc4N[C@H]1[C@]21CCN(C)[C@H]3Nc2ccccc21` is “inactive”.
As to `COc1cc(/C=C/C(=O)O)ccc1O`, the compound was called inactive.
For `CC(C)[C@]12CC[C@@]3(C)[C@H](C)CC[C@H](O)[C@@]3(CC1)c1cc3c(cc12)[nH]c1ccccc13`, the call was inactive.
`CC[C@H](C)[C@H]1NC(=O)[C@@H](NC(=O)C(C)C)[C@@H](C)OC(=O)[C@H](COC(=O)CNC(C)=O)NC(=O)[C@@H]([C@@H](C)O)NC(=O)[C@H](Cc2ccccc2)N(C)C(=O)[C@H](c2ccc(OC)cc2)NC1=O` (Isobutyryl-T[d(aIle)][Phg(4-OMe)][NMeF][d(aThr)]S([Gly-Ac]); ester 1-C): the compound was classed as inactive.
As for `CO[C@@H]1[C@H](O)[C@@H](C)O[C@@H](OC[C@@H]2C(C)OC(=O)/C=C/[C@H](C)C(O[C@@H]3O[C@H](C)CC4(OC(=O)O[C@@H]4C)C3O)[C@@H](C)CC(C)C(=O)/C=C/[C@H]3OC23)[C@@H]1OC` (stereo partly drawn), the entry is “inactive”; as for `CN1CCc2cc3c(c4c2[C@H]1[C@@H](O)c1ccccc1-4)OCO3`, “inactive”; as for `C=C1C[C@@]23C=CC(=O)[C@@](C)(CCC(=O)Nc4c(O)ccc(C(=O)O)c4O)C2C[C@@H]1C(O)C3` (stereo partly drawn), “inactive”.
As for `C=C[C@](Cl)(CBr)CCC=C(C)C`, the entry is “inactive”; as for `C=CC(CCCCC)C1C(=O)NC(=O)C1C(=O)C1C2C(C)CC(C(=O)O)CC2CC1(O)C(=O)/C=C/C` (stereo not drawn), “inactive”.
The entry for `CO[C@@H](C[C@@H](C)[C@@H](O)/C=C/C=C/CNC(=O)C(C)(C)[C@H](O)\C(C)=C/C=C\C=C\Cc1cnco1)[C@]1(O)[C@@H](C)C(=O)N(C)[C@@]12COC2=O` is “inactive”; for `O=C1OC(CCO)c2cccc(O)c21` (stereo not drawn) it is “inactive”.
`C/C(=C\CC/C(C)=C/CC[C@]1(C)CCc2cc(O)cc(C)c2O1)CC/C=C(\C)C(=O)O`: the call was inactive.
As to `Oc1ccc([C@H]2Oc3ccc(/C=C/c4cc(O)cc(O)c4)cc3C2c2cc(O)cc(O)c2)cc1` (stereo partly drawn), the result was inactive.

The values are drawn from PubChem BioAssay (NCATS).
